In PubChem BioAssay AID1619 (SRMLSC, 2009):
About 830 (0.38%) of roughly 220,000 compounds were called active.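 How the source made its calls: active means compound inhibiting the enzyme by more than half at any dose during confirmatory dose-response retesting; inconclusive means strong single-dose inhibitors picked by rank but not retested; inactive means the rest.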 Not all results are given here. Entries with a potency or affinity are not part of this list.

biological target: Leucine aminopeptidase (Plasmodium falciparum (isolate 3D7)) (UniProt Q8IL11); experiment: P. falciparum M17LAP inhibitors, primary screen, biochemical, fluorogenic H-Leu-NHMec substrate, 1536-well (AID 1619); conditions: recombinant M17LAP, H-Leu-NHMec fluorogenic kinetic assay; at 30 µM; hits give high values;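 further: plate controls were full reaction with DMSO carrier for no effect and no enzyme background for full effect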
Sequence (Q8IL11 whole entry, looked up): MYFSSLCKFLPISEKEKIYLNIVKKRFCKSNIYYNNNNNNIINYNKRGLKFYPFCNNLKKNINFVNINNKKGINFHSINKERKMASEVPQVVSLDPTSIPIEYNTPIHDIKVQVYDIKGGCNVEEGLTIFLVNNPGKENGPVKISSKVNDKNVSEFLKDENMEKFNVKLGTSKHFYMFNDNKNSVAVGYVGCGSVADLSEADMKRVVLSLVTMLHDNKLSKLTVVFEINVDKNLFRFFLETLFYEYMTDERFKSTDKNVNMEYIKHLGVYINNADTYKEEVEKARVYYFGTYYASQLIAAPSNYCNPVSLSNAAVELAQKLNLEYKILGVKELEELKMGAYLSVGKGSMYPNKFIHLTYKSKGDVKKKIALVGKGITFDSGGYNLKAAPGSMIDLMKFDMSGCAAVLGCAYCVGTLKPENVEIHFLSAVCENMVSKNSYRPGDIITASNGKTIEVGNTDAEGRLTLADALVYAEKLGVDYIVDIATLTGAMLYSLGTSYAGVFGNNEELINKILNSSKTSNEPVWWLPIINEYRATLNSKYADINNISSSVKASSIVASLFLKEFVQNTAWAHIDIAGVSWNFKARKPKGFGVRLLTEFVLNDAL

inhibition, inactive:
CC(=O)Nc1ccc(NC(=O)CN(c2cccc(C)c2)S(C)(=O)=O)cc1 1.19%
CCc1cccc(NC(=O)CCc2nc(-c3cccs3)no2)c1 17.6%
CCNC(=S)Nc1ccc(Cl)c([N+](=O)[O-])c1 -6.59%
NC(=O)CC(NC(=O)Cc1ccc(Br)cc1)c1ccc(NCc2ccc(F)c(F)c2)c([N+](=O)[O-])c1 (configuration not stated) -2.21%
Cc1noc(NS(=O)(=O)c2ccc(N/C=C/C(=O)c3ccc4c(c3)OCO4)cc2)c1C 36.4%
Cc1cc(C(=O)Nc2ccc(S(=O)(=O)Nc3onc(C)c3C)cc2)c(C)o1 -21.9%
Cc1cc(C)c(C(=O)Nc2ccc(S(=O)(=O)Nc3onc(C)c3C)cc2)c(C)c1 -10.6%
Cc1noc(NS(=O)(=O)c2ccc(NC(=O)CSc3n[nH]c(-c4ccccc4)n3)cc2)c1C -60.9%
Cc1cc(C)nc(SCC(=O)Nc2ccc(S(=O)(=O)Nc3onc(C)c3C)cc2)n1 -13.9%
Cc1noc(NS(=O)(=O)c2ccc(N/C=C/C(=O)c3ccc(F)cc3)cc2)c1C 20.6%
CCSc1cnn(-c2ccccc2)c(=O)c1SCC 9.04%
Cc1ccc(C(=O)O)cc1NC(=O)C1CCCN1S(=O)(=O)c1cccc2nsnc12 (configuration not stated) -2.3%
CC(=O)Nc1ccccc1OCC(=O)NC(C)c1ccc(F)cc1 (configuration not stated) 7.52%
CCOC(=O)c1oc2ccccc2c1NC(=O)c1ccc(S(=O)(=O)N2CCCC2)cc1 -6.8%
S=c1[nH]nc(-c2cc(-c3ccccc3)n[nH]2)n1/N=C/c1ccc(Cl)cc1 1.35%
O=C(Nc1ccc(Cl)cc1)c1csc(-c2ccccc2)n1 -10.4%
CC(C)OC(=O)/C(C#N)=C/c1cn(C)c2ccccc12 -3.85%
CC(=O)N1CCC2(CC1)C(C#N)=C(N)Oc1n[nH]c(C)c12 8.86%
COCc1[nH]nc2c1C1(CCSCC1)C(C#N)=C(N)O2 11.4%
CC(=O)N1CCC2(CC1)C(C#N)=C(N)Oc1n[nH]c(C(F)(F)F)c12 -15.9%
Cc1ccc(SCc2[nH]nc3c2C2(C(=O)Nc4ccc(F)cc42)C(C#N)=C(N)O3)cc1 (configuration not stated) 10.5%
CCCC(=O)Nc1ccc(C(=O)NN2C(=O)c3ccccc3C2=O)cc1 -2.16%
O=C(c1ccccn1)N(Cc1ccco1)C1(C(=O)NC2CCCCC2)CCCCC1 1.03%
CC1CCCCN1CC(=O)Nc1cc(S(=O)(=O)N2CCOCC2)ccc1N1CCCC1 (configuration not stated) 4.92%
Cc1ccc(NC(=O)N2CCCCC2)cc1NC(=O)N1CCCCC1 -2.13%
CC1(C)CC(CC(=O)NNc2nc(-c3ccccc3)cs2)C(=O)O1 (configuration not stated) 12.7%
C/C(CC1CC(COCC(C)C)OC1=O)=N\Nc1nc(-c2ccccc2)cs1 (configuration not stated) 10.7%
CC1CC(CC(=O)NNc2nc(-c3ccccc3)cs2)C(=O)O1 (configuration not stated) 12.5%
CC1CC(CC(=O)Nc2nc(-c3ccccc3)cs2)C(=O)O1 (configuration not stated) 2.05%
O=C(CN(Cc1ccco1)S(=O)(=O)c1ccccc1)N/N=C/c1ccccc1C(=O)O 38.3%
CCOc1cc(C(=O)OCC(=O)Nc2cc(C)on2)ccc1OCC(C)C -3.97%
Cc1ccccc1NC(=O)Cn1nnc(-c2ccc(N3CCOCC3)cc2)n1 2.77%
COc1ccccc1N(CC(=O)Nc1cc(C)on1)S(=O)(=O)c1ccc(Cl)cc1 -0.47%
NC(=O)[C@@H]1CCCN1Cc1nc(-c2cccs2)no1 -3.71%
CCCN1C=CC(=CC=C(C#N)C#N)C=C1 40.8%
C=CCN1C=C/C(=C\C=C(C#N)C#N)c2ccccc21 -9.06%
CCOC(=O)/C(C#N)=C/C=C1/C=CC=CN1C 20%
CCOC(=O)/C(C#N)=C/N=c1ccc(C)cn1C 12.6%
CCCCCCN1C=CC(=C/C=C(\C#N)C(=O)OCC)C=C1 -2.08%
CCOC(=O)/C(C#N)=C\N(C)C 5.6%
CCOC(=O)/C(C#N)=C/C=C1\C=Cc2ccccc2N1CC 1.1%
CCOC(=O)/C(C#N)=C\c1ccc(CC)s1 14.8%
CCOC(=O)c1nnn(-c2nonc2-n2cccc2)c1CCl 7.36%
COC(=O)CN(c1ccccc1OC)S(=O)(=O)c1ccccc1 -2.64%
Cc1ccc(C)c(NC2=C(Cl)C(=O)OC2OC(C)C)c1 (configuration not stated) -15.8%
CC(=O)N1CCC(N(C(=O)Nc2ccc(F)cc2)C2CCCC2)CC1 11%
CC(C)(C)c1ccc(C(=O)c2c[nH]c(C(=O)NCC3CCCO3)c2)cc1 (configuration not stated) -3.09%
NC(=O)c1ncc(C(F)(F)F)cc1Oc1cccc(C(F)(F)F)c1 -2.19%
Cc1cc(C)nc(NC(=O)C2c3ccccc3Oc3ccccc32)n1 5.07%
CCN(CC)CCNc1nc(-c2cccs2)c(CC(=O)O)s1 0.71%
CCCc1cc(C(=O)Nc2sc(C)c(CC)c2C#N)no1 3.41%
O=C(Nc1ccc(O)cc1C(=O)O)c1ccc2c(c1)C(=O)N(Cc1ccco1)C2=O -9.39%
O=C(O)c1ccc(COc2ccccc2/C=C2\NC(=O)N(Cc3ccccc3)C2=O)cc1 20.1%
O=C(NNC(=O)c1ccccc1O)c1ccco1 20.5%
COC(=O)C1=C(C)N(Cc2ccccc2)C(=O)/C1=C\c1ccco1 23.3%
O=C(CSc1nnc(-c2ccccc2)n1Cc1ccccc1)NNC(=O)c1ccccc1O 10.4%
O=C1/C(=C\c2ccco2)SC(=S)N1Cc1ccccc1 21.4%
O=C(Nc1ccc(O)cc1)c1ccc2c(c1)C(=O)N(Cc1ccco1)C2=O 13.2%
O=C(CN1C(=O)S/C(=C\c2ccccc2)C1=O)NNC(=O)c1ccccc1O 9.15%
Cc1cccc(C(=O)NCCC(=O)Nc2nc(C)c(Cc3ccc4c(c3)OCO4)s2)c1 -0.81%
CC(C)NC(=S)N1CCN(c2ncccn2)CC1 -3.12%
COc1ccc(C(=O)NC2CCN(C(=S)Nc3ccc(C)cc3)CC2)cc1 3.35%
O=C(NC(Cc1ccccc1)C(=O)NC1CC1)OCc1ccccc1 (configuration not stated) 9.99%
CCCOc1ccc(OCCSc2nnc(N)s2)cc1 -4.02%
Cc1cc(C)c(/C=N/NC(=O)c2nnn(-c3nonc3N)c2COc2ccc(F)cc2)c(C)c1 11.6%
CC(=O)Nc1nc(COc2ccccc2)cs1 -12.2%
O=[N+]([O-])c1ccc(N2CCN(S(=O)(=O)c3ccccc3)CC2)cc1NCCN1CCOCC1 -0.09%
CCOC(=O)c1cc(NC(=O)c2cccnc2)ccc1N1CCOCC1 -6.5%
Cc1ccnc(SCC(=O)N2CCCc3ccccc32)n1 -6.82%
O=S(=O)(Nc1cccc2c1CCCC2)c1cccc(C(F)(F)F)c1 -8.32%
COc1ccc([N+](=O)[O-])cc1NC(=O)Cc1ccc(Cl)cc1 8.59%
COc1cc([N+](=O)[O-])ccc1NC(=O)Cc1ccc(C)cc1 -2.2%
CC(=O)c1ccc(NC(=O)CSc2nnc(-c3ccco3)c(-c3ccco3)n2)cc1 22.5%
Cc1ccccc1NC(=O)CSc1nnc(-c2ccco2)c(-c2ccco2)n1 42.7%
Cc1cccc(NC(=O)CSc2nnc(-c3ccco3)o2)c1C 0.69%
Cc1ccc(NC(=O)CSc2nnc(-c3ccco3)c(-c3ccco3)n2)cc1 53.2%
CC1CN(Cc2nnc(-c3ccccc3)o2)CC(C)O1 (configuration not stated) 3.22%
Cc1c(NC(=O)CN2C(=O)c3cccc4cccc2c34)c(=O)n(-c2ccccc2)n1C 29.2%
COc1cccc(CNC(=O)C2CCC(CNc3c(N4CCC(C)CC4)c(=O)c3=O)CC2)c1 (configuration not stated) -8.13%
O=C(CCc1ccccc1)NNC(=S)Nc1ccc(F)cc1 5.08%
CC(C)(C)Sc1ccc(/C=N/O)cc1[N+](=O)[O-] -1.67%
N=C1/C(=C/c2cccs2)C(=O)N=C2SN=C(SCc3ccccc3)N12 14.2%
CC(C)CSC1=NSC2=NC(=O)/C(=C\c3cccs3)C(=N)N12 9.74%
O=C(CN1CCc2ccccc2C1)N1CCN(S(=O)(=O)c2ccccc2)CC1 7.42%
CCOc1ccc2nc(NC(=O)C(NS(=O)(=O)c3cccc4nsnc34)C(C)C)sc2c1 (configuration not stated) -8.83%
CC1(C)Cc2sc3c(=O)[nH]c(=S)[nH]c3c2CO1 6.75%
CCCSc1nc2c3c(sc2c(=O)[nH]1)CC(C)(CC)OC3 (configuration not stated) -0.94%
COC(=O)c1c(NC(=O)/C=C/C(=O)O)sc(C)c1-c1ccc(C)cc1 14.7%
CCOC(=O)c1c(NC(=O)/C=C/C(=O)O)sc(C)c1-c1ccc(C)c(C)c1 8.96%
COCCNc1nc2nonc2nc1N1C[C@H]2CC[C@H]1C2 8.08%
COc1ccc(N2CCN(CCCNC(=O)C3(S(=O)(=O)c4ccc(Cl)cc4)CC3)CC2)cc1 16%
COc1cc(NC(=O)CN2CCN(Cc3ccc4c(c3)OCO4)CC2)cc(OC)c1 19.9%
O=C(NNC(=O)C1CC=CCC1C(=O)O)c1ccc(Cl)cc1 (configuration not stated) 7.35%
O=C(O)C1CCCCC1C(=O)Nc1ccc(Cl)cc1 (configuration not stated) 54.6%
O=C(Nc1ccc2c(c1)CCC2)C1CCCO1 (configuration not stated) 6.84%
Cc1ccc(NC(=O)C2CCCCC2C(=O)O)cc1C (configuration not stated) 16.6%
Cc1ccc(NC(=O)C2CCCCC2C(=O)O)cc1Cl (configuration not stated) 77.4%
